TGFb inhibitor – blocks TGF-b signaling; actives 1.2% (n = 410,000); AID 588855; HepG2 CAGA-GFP TGF-b/SMAD3 reporter, GFP fluorescence, 18 h; TGF-beta stimulated, 500 pg/mL final; Potency, µM (top dose mostly 46.1 µM), inactives show at the top dose activity, negative = inhibition, hits mostly inhibitors; also: % is scaled to controls: 0 for no effect and ±100 for the full control effect; nearly all actives have a fitted effect of over 65% in size
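Read-out: total well GFP (ex488/em500-530) summed from mean per-cell fluorescence. Cells: HEPG2 CAGA-GFP, 1% FBS DMEM, 18 h at 37 degrees C with 500 pg/mL final TGF-beta. Unstimulated wells served as the full-inhibition control; stimulated DMSO wells = 0%.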
A549 viability – kills or reduces viability of A549 cells in Nrf2 counter-screen | A549 ARE-Fluc cells, CellTiter-Fluor viability, 18-24 h | Potency, µM (doses to about 46 µM), without a hit: top-dose activity change, negative = cytotoxicity, most hits filed as inhibitors | actives 0.16% (n = 390,000) | AID 504648; also: % is scaled to controls: 0 for no effect and ±100 for the full control effect
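A549 ARE_Fluc cells in 5% FBS OPTI-MEM were exposed to compounds in concentration-response for 18-24 h at 37 deg C. Viability was read by CellTiter-Fluor fluorescence (Ex 405/Em 525) after 30 min, before the luciferase read.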
HepG2 viability – HepG2 cytotoxicity, counter-screen for TGF-b inhibitors; HepG2 CAGA-GFP viability, ATP luminescence, 18 h; Potency, µM (top dose mostly 46.1 µM), inactives show top-dose activity change, negative = cytotoxicity, actives largely listed as cytotoxic; actives 0.76% (n = 410,000); AID 588856
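HepG2 CAGA-GFP cells (1000/well, DMEM with 1% FBS) received compound, then TGF-beta at 500 pg/mL final, and were incubated 18 hours at 37 degrees C. Viability was read by CellTiter-Glo luminescence. Media-only wells were set as complete cell-killing and DMSO as no toxicity.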
Nrf2 inh – inhibitors of Nrf2 signaling | A549 ARE-Fluc reporter, luciferase luminescence, 18-24 h | Potency, µM (doses to about 46 µM), for the others: at the top dose activity change, negative = inhibition, usual class: inhibitors | actives 2.1% (n = 360,000); also: % is scaled to controls: 0 for no effect and ±100 for the full control effect; nearly all actives have a fitted effect of over 60% in size
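Reporter: ARE-Fluc in A549. Exposure: 18-24 h, 37 °C, 5% CO2, 5% FBS OPTI-MEM. Readouts: fluorescent cytotoxicity (CellTiter-Fluor), then luminescent Nrf2 signal after BugLite.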
Nrf2 ARE act – activates Nrf2 signaling; AREc32 ARE-luciferase reporter (MCF7-derived line), luminescence, 24 h; actives 0.31% (n = 410,000); Potency, µM (highest dose often 46.1 µM), without a hit: top-dose activation, most hits filed as activators; AID 624171; also: % of control where 0% means no effect; nearly all actives have a fitted effect of over 65% in size
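ARE activation measured as luciferase luminescence (Steady-Glo, 30 min RT) in AREc32_Fluc cells after 24 hr compound exposure at 37 deg C, 5% CO2; cells seeded overnight at 1000/well in OPTI-MEM, 5% FBS.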
* = called active by the depositor; u = inconclusive; x = no result shown; ! = a repeat was not active; [ ] = remark or other dose. Compounds with a hit are over-represented: about 3.6% of the library has one in this group of screens. Calls follow the shape of the dose curve; as a rule, active = well fitted curve in the direction sought with a large enough effect; inconclusive = small, poorly fitted or top-dose-only effect, or another doubt; inactive = no such curve, though single readings can be large; an effect the other way counts as inactive or inconclusive. Potency is read from the fitted curve at half-maximal effect.

SMILES	TGFb inhibitor	A549 viability	HepG2 viability	Nrf2 inh	Nrf2 ARE act
CC(=O)Nc1sc(C)c(C)c1CN1CCN(Cc2ccccc2)CC1	-2%	0%	2%	4%	0%
CCC1CCCCN1S(=O)(=O)c1cc(C(=O)Nc2ccc(C)c(F)c2)ccc1F (configuration not stated)	11µM*	-19%	-14%	x	-1%
O=C(Nc1ccc2nc(SCC(=O)N3CCCC3)sc2c1)c1ccc(Br)cc1	-21%	0%	-8%	-8%	3%
COc1cc2c(cc1O)CC[C@@H]1[C@@H]2CC[C@]2(C)[C@@H](O)CC[C@@H]12	-7%	-12%	-23%	9.2µM*	0%
S=C(c1ccco1)N1CCOCC1	-12%	0%	7%	5%	3%
COc1ccc(C(=O)CCN(C)C)c2ccccc12	6.3µM*	x	-103%	x	x
O=C(Cc1ccc(F)cc1)NCCc1ccc(F)cc1	u	-1%	-13%	-14%	1%
CCCOc1ccc(C(=O)Nc2nc(C)c(Cc3ccc4c(c3)OCO4)s2)cc1	u	-25%	-57%	u	-2%
C=CC[C@@H](CC(=O)N(CCO)Cc1ccccc1)C(=O)N[C@@H](COC(=O)[C@@H](CC=C)Cc1ccc(F)cc1)Cc1ccccc1	-13%	u	-4%	23µM*	-5%
CC1(C)OC2CC3C4CC(F)C5=CC(=O)C=CC5(C)C4(F)C(O)CC3(C)C2(C(=O)CO)O1 (configuration not stated)	11%	-11%	-1%	u	1%
Cc1nc(C)c(-c2ccc(SCC(=O)Nc3ccc(F)cc3F)nn2)s1	-9%	-25%	-6%	21µM*	-1%
CC(C)N1CCc2c(sc(NC(=O)c3nc4ccccc4s3)c2C(N)=O)C1	1%	-23%	-31%	u	1%
COc1ccc(CCNc2ncnc3nc[nH]c23)cc1	5%	-1%	-5%	15µM*	x
CCOc1ccc(CCNC(=O)CCc2c(C)nc3cc(-c4ccccc4OC)nn3c2C)cc1	u	-5%	-17%	15µM*	-2%
O=C(Nc1cc(Br)ccc1O)C1CC(c2ccccc2Cl)=NO1 (configuration not stated)	16µM*	-3%	-57%	1%	8%
Cc1ccc(S(=O)(=O)N(Cc2ccccc2)c2ccccc2C(=O)Nc2ccccc2C(=O)NCc2ccco2)cc1	-14%	2%	0%	-20%	3%
CCOC(=O)C(Cc1ccc(OC)c([N+](=O)[O-])c1)NC(=O)CCC(=O)Nc1ccc(C)cc1 (configuration not stated)	-19%	4%	5%	-5%	0%
COc1ccc(C(=O)c2ccc(Cl)cc2)c2ccccc12	-13%	17%	-8%	u	0%
c1ccc(Nc2ccccc2)cc1	3%	1%	16%	-3%	0%
C[C@@H]1CCCCO[C@H](CN(C)Cc2ccc(C(F)(F)F)cc2)[C@@H](C)CN([C@H](C)CO)C(=O)c2cc(NS(=O)(=O)c3cn(C)cn3)ccc2O1	7%	x	4%	x	0%
CCN(Cc1ccccc1)S(=O)(=O)c1ccc(C(=O)N(CCCN(C)C)c2nc3cc(OC)ccc3s2)cc1	u	-16%	22µM*	-15%	5%
CCCCCCn1c(=O)n2n(c1=O)[C@@H]1CN(S(=O)(=O)c3ccc(C)cc3)C[C@]1(O)[C@@H](OC(=O)NC1CCCC1)C2	11µM*	x	-30%	x	0%
COc1ccc(C2CC(c3ccccc3)=NN2c2ccc(S(N)(=O)=O)cc2)cc1 (configuration not stated)	u	-6%	-44%	-25%	0%
Cc1ccc(NC(=O)c2ccc(=O)[nH]n2)cc1S(=O)(=O)Nc1ccc(SC(F)F)cc1	-21%	-11%	-29%	21µM*	4%
CCOC(=O)C1CCN(C(=S)Nc2cccc(C)c2)CC1	-3%	-6%	8%	9%	0%
SMILES	TGFb inhibitor	A549 viability	HepG2 viability	Nrf2 inh	Nrf2 ARE act
CC(=O)c1[nH]c(C)c(C(=O)N2CCCC(Nc3ccc(C(C)C)cc3)C2)c1C (configuration not stated)	0%	u	-29%	15µM*	0%
c1ccc2c(c1)ccc1ncccc12	-3%	5%	-8%	4%	0%
Cc1ccc([C@H]2C[C@@H](O)[C@H](n3cc(-c4ccc(F)cc4)nn3)CN2C(=O)C2CCCCC2)cc1	13µM*	x	-32%	x	1%
CCCCOc1ccc(C(=O)OC2CC(C)N(C)CC2C)cc1 (configuration not stated)	12%	1%	-37%	-5%	2%
COc1ccc2cc3cc(C(=O)Nc4cc(OC)c(OC)c(OC)c4)oc3nc2c1	-9%	-11%	0%	u	-1%
CCCCCCCCCn1c2c(c(=N)c3c1CCC3)CCC2	4.5µM*	1%	-72%	u	-4%
Cc1cc(N2CCCC(C(=O)Nc3ccc4c(c3)CCC4)C2)n2ncnc2n1 (configuration not stated)	-15%	-14%	-33%	13µM*	0%
Cn1c(=O)c2cc(S(=O)(=O)NCCC(=O)N3CC=C(c4ccccc4)CC3)ccc2n(C)c1=O	-39%	-6%	-17%	15µM*	0%
COc1ccccc1C(NC(=O)C1CCN(CCOc2ccc(Cl)cc2Cl)CC1)c1ccccn1 (configuration not stated)	u	x	13µM*	x	19%
COC(=O)c1ccc(CN(Cc2ccc(OC)c(OC)c2)S(=O)(=O)c2cc(C(=O)Nc3cccc(C)c3)ccc2F)cc1	-4%	-2%	-4%	x	1%
O=C(c1ccc2c(c1)N(Cc1c(F)cccc1Cl)C(=O)c1ccccc1S2)N1CCCC1	u	u	-27%	10µM*	4%
Cc1ccccc1OCc1n(CC(=O)OC2CC(C)CCC2C(C)C)c2ccccc2[n+]1C (configuration not stated)	7.9µM*	-13%	16µM*	18µM*!	-3%
CCOC(=O)Cc1csc(NS(=O)(=O)c2ccc(NC(C)=O)cc2)n1	3%	0%	7%	22%	-1%
O=S(=O)(NCc1cccnc1)c1ccc(Cl)c(Cl)c1	0%	13%	-3%	11%	-2%
COc1ccc(CCN(Cc2ccccn2)C(=S)Nc2cccc(C)c2)cc1OC	-6%	1%	5µM*	6%	0%
c1ccc(-c2nc(-c3ccco3)cs2)nc1	34%	1%	-15%	u	13µM*
CCN(CC)C(=O)c1sc2c(c1C)c(=O)n(-c1ccccc1)c(=O)n2Cc1cc(=O)n2ccccc2n1	-7%	2%	3%	x	0%
CCCOC(=O)c1ccc(S(N)(=O)=O)o1	-19%	-1%	8%	3%	-1%
O=C(Nc1cccc2cccnc12)c1cccc2ccccc12	-34%	-4%	-28%	u	10%

From PubChem BioAssay
